The panel holds about 83,000 compounds, 20% with a hit somewhere; the sample as a whole holds those more often.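 Growth was measured after 48 h exposure to one concentration of compound in 96-well plates. Values under 10 count as active.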 Values without a mark were called inactive. The source made the active and inactive calls.
Tests used:
Assay in all cases: NCI-60 one-dose screen, 48 h (100 = growth as untreated, 0 = no growth, -100 = all killed)
NCI-H23 lung = conditions: 10 µM unless noted
NCI-H322M lung = conditions: 10 µM unless noted
HOP-62 NSCLC = conditions: 10 µM unless noted
NCI-H460 lung = conditions: 10 µM unless noted
HOP-92 NSCLC = conditions: 10 µM unless noted
NCI-H522 lung = conditions: 10 µM
A549/ATCC NSCLC = conditions: 10 µM unless noted
786-0 renal = conditions: 10 µM unless noted
DU-145 prostate = conditions: 10 µM unless noted
K-562 leukemia = conditions: 10 µM unless noted
MALME-3M melanoma = conditions: 10 µM unless noted
MDA-MB-231 breast = conditions: 10 µM unless noted
RXF 393 renal = conditions: 10 µM unless noted
SF-268 CNS = conditions: 10 µM unless noted
SF-295 CNS = conditions: 10 µM unless noted
SF-539 CNS = conditions: 10 µM unless noted
UACC-257 melanoma = conditions: 10 µM unless noted
M14 melanoma = conditions: 10 µM unless noted

Structure (SMILES) | growth (NCI-H23 lung) | growth (NCI-H322M lung) | growth (HOP-62 NSCLC) | growth (NCI-H460 lung) | growth (HOP-92 NSCLC) | growth (NCI-H522 lung) | growth (A549/ATCC NSCLC) | growth (786-0 renal) | growth (DU-145 prostate) | growth (K-562 leukemia) | growth (MALME-3M melanoma) | growth (MDA-MB-231 breast) | growth (RXF 393 renal) | growth (SF-268 CNS) | growth (SF-295 CNS) | growth (SF-539 CNS) | growth (UACC-257 melanoma) | growth (M14 melanoma)
COC(=O)c1c2c(c(C)[n+]([O-])c1C)C(=O)C(NCc1ccc(O)cc1)=CC2=O | -57.4% (active) | 0.623% (active) | -7.28% (active) | -3.38% (active) | 34% | -33.2% (active) | 4.46% (active) | 7.96% (active) | -69.2% (active) | 6.74% (active) | -98.5% (active) | -10.3% (active) | -4.53% (active) | -9.31% (active) | -9.04% (active) | -59.7% (active) | -62.4% (active) | -76.5% (active)
NS(=O)(=O)c1ccc(C(=O)N/N=C(\CS(=O)(=O)c2ccccc2)c2cc3cc(Br)ccc3o2)cc1 | 80.7% | 103% | 96% | 96.3% | 77.2% | 80.2% | 87% | 101% | 101% | 106% | 90.5% | 73.7% | 74.7% | 73.3% | 101% | 80.6% | 94.8% | 111%
CCCCC(O)Cn1ncc(C(=O)OCC)c1NC(=O)NCc1ccccc1C(F)(F)F (configuration not stated) | 98.1% | 105% | 93.4% | 103% | 84.7% | 88.3% | 89.1% | 93.2% | 102% | 71.8% | 93.2% | 92.2% | 106% | 97.7% | 94.3% | 95.9% | 93.7% | 95.2%
COc1cccc2c(=O)c3c(sc12)c(NCCN(C)C)nc1ccccc13 | 32.4% | 26.2% | 27.2% | -53.1% (active) | -3.75% (active) | 29.1% | 7.73% (active) | 28.7% | 3.35% (active) | -60.5% (active) | 36.7% | 12.3% | 3.02% (active) | 20.7% | 36% | 22.5% | 29.3% | –
O=C(c1ccc2ncc(-c3nc(NC4CC4)ncc3F)n2c1)N1CCOCC1 | 42.5% | 15.4% | 7.33% (active) | 4.24% (active) | -2.24% (active) | 72.6% | 13.9% | 9.09% (active) | 11.3% | 73.6% | 71.2% | 49.8% | -48.7% (active) | 1.39% (active) | 19.6% | -0.925% (active) | 46.1% | –
CCCCCCCC/C=C\CCCCCCCCOc1cccc(CC(=O)NCC[N+]2(C)CCCC2)c1 | 75.9% | 99.5% | 69.5% | 54.3% | 92.7% | 68.6% | 95% | 93.9% | 92.7% | 60.2% | 88.9% | 81.6% | 13% | 65.5% | 96.4% | 98.8% | 98.9% | 89.2%
O=C(c1cnn2c1NC(c1ccc(F)cc1)C2)N1CCCCC1 (configuration not stated) | 105% | 112% | 92.1% | 105% | 97% | 93.3% | 98.2% | 106% | 103% | 103% | 97.7% | 106% | 111% | 96.7% | 103% | 97.8% | 96.3% | 101%
COc1ccc(/C=N\N2CCOCC2)cc1OC1CCCC1 | 99% | 107% | 97% | 105% | 93.1% | 95.6% | 99.8% | 93.6% | 102% | 108% | 127% | 110% | 113% | 94.8% | 98.1% | 94.9% | 102% | 92.7%
COc1ccc(S(=O)(=O)c2ccc(C(N)=O)cc2)cc1NC(=O)c1[nH]c(C)c2c1CCCCC2=O | 58.7% | 68.5% | 38.8% | 70.3% | 23.6% | 42.7% | 87.7% | 60% | 82.9% | 46.5% | 70.2% | 28.9% | 68.6% | 74.2% | 49.9% | 48.7% | 63.2% | –
O=c1oc2ccccc2cc1-c1csc(N/N=C/c2cc3ccccc3nc2Cl)n1 | 99.8% | 103% | 109% | 99.7% | 97.5% | 93.3% | 92.8% | 107% | 87.6% | 108% | 103% | 79.1% | 111% | 106% | 97.8% | 96.1% | 115% | 115%
O=C(NCc1ccc(F)cc1)C1CN(c2ccc(Cl)cc2)N(c2ccc(Cl)cc2)C1=O (configuration not stated) | 78.8% | 93.1% | 60.5% | 48% | 91.1% | 52.5% | 48.8% | 79.1% | 85.3% | 23.3% | 60% | 84.3% | 65.5% | 65% | 42.5% | 87.6% | 76.3% | –
Cc1ccc(S(=O)(=O)N2CCc3ccc(O)c4c3C2Cc2ccc3c(c2-4)OCO3)cc1 (configuration not stated) | 26.5% | 53.2% | 33.8% | 8.45% (active) | 29.1% | -19.8% (active) | 18.1% | 12.6% | 10.3% | 15.1% | 61.8% | 6.15% (active) | 0.195% (active) | 37.2% | 14.3% | 3.96% (active) | 45.6% | 5.43% (active)
O=c1oc2ccccc2cc1-c1csc(N=Nc2c(O)[nH]c3ccc(Br)cc23)n1 | 98.6% | 102% | 104% | 100% | 123% | 99.5% | 93.8% | 103% | 109% | 111% | 99% | 95.6% | 115% | 101% | 101% | 99.5% | 97.3% | 105%
COc1ccc(NS(=O)(=O)c2ccc(-c3cnc(C4CC4)o3)cc2)cc1 | 71.9% | 91.8% | 54.8% | 33.2% | 63% | 51% | 54.7% | 81.3% | 81.2% | 22.8% | 58.3% | 69.7% | 83.9% | 73.2% | 50% | 65.2% | 72.5% | 40.9%
COc1ccc(/C=N/OCC(O)CNCc2ccccc2)cc1OC1CCCC1 (configuration not stated) | 106% | 97.2% | 93.5% | 102% | 79.6% | 105% | 93.5% | 89.5% | 105% | 78% | 106% | 101% | 95.5% | 91.7% | 103% | 98% | 97.2% | 98.4%
O=c1c2cc(F)ccc2oc2c(NCCNCCO)nc3ccccc3c12 | 53% | 36.1% | 35.5% | 13.1% | 38.4% | 39.8% | 45.1% | 42% | 35.8% | -36.9% (active) | 56.4% | 40.4% | 34.3% | 47.5% | 63.6% | 46.3% | 92% | 60.1%
COc1cc2oc(-c3ccc(O)cc3)cc(=O)c2c(O)c1I | 99.6% | 108% | 126% | 101% | 113% | 86.2% | 96.7% | 100% | 104% | 92.6% | 115% | 99% | 138% | 105% | 97% | 100% | 96.6% | 110%

From PubChem BioAssay (NCI)
